# According to PubChem BioAssay (EPA / NIEHS):
# Several values for one entry are separate records, joined by “and”; a condition that tells them apart may be missing. Equal entries are not always repeated. Inconclusive results are not listed. Activity calls are given as the source filed them. How the source made its calls: active means hit-call score of the fitted dose curve at least 0.9, where 1 is the maximum; inconclusive means response in the unintended direction; inactive means score below 0.9.
# Experiment: ACEA_AR_agonist_AUC_viability: ACEA Biosciences xCELLigence Real-Time Cell Analysis on Androgen Receptor Agonism for Viability (AID 2283775);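 on AC50: viability read 80 hours after compound addition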
# Method in brief: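 22Rv1 cells; impedance growth kinetics; 8-pt 1:4 dilutions from 100 uM top final, ≤0.5% DMSO; n = 2; 80 h read; AUC viability, loss-of-signal vs DMSO.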
SMILES,outcome,AC50
Clc1ccc(C(Cl)(Cl)Cl)cc1,inactive,–
O=C(O)C(F)(F)C(F)(F)C(F)(F)C(F)(F)C(F)(F)C(F)(F)C(F)(F)C(F)(F)F,–,74.2 µM (active)
CCOC(=O)C(O)(c1ccc(Cl)cc1)c1ccc(Cl)cc1,–,79.6 µM (active)
Oc1ccc(Cl)cc1Cl,inactive,–
c1ccc(-c2ccccc2)cc1,inactive,–
O=S(=O)(O)C(F)(F)C(F)(F)C(F)(F)C(F)(F)C(F)(F)C(F)(F)F,inactive,–
CCCCCCCCOC(=O)c1ccccc1C(=O)OCCCCCCCC,inactive,–
Cc1cc2c3c(c1)C(c1ccccc1)=N[C@@H](NC(=O)c1ccncc1)C(=O)N3CC2,–,50 µM (active)
Cc1cc(O)ccc1Cl,inactive,–
ClC1=C(Cl)[C@]2(Cl)[C@@H]3[C@H]4C[C@H]([C@@H]5O[C@H]45)[C@@H]3[C@@]1(Cl)C2(Cl)Cl,–,24.1 µM (active)
Cc1cc(-c2ccc(N)c(C)c2)ccc1N,inactive,–
CCOCCOC(C)=O,inactive,–
O=C(NC(=O)c1cc(F)c(F)cc1Cl)Nc1cc(F)ccc1N1CCC(C(=O)O)CC1,inactive,–
Oc1c(Cl)c(Cl)c(Cl)c(Cl)c1Cl,–,15.2 µM (active)
CCOP(=S)(OCC)SCSC(C)(C)C,–,82.5 µM (active)
Cc1ccc(O)c(C)c1,inactive,–
Cc1ccccc1O,inactive,–
ClC1=C(Cl)[C@]2(Cl)[C@@H]3[C@@H]4C[C@@H]([C@H]5O[C@@H]45)[C@@H]3[C@@]1(Cl)C2(Cl)Cl,–,50 µM (active)
Clc1ccc(Cl)cc1,inactive,–
C1CC2OC2CC1C1CO1 (configuration not stated),inactive,–
O=S(=O)(O)C(F)(F)C(F)(F)C(F)(F)C(F)(F)F,inactive,–
COS(=O)(=O)OC,inactive,–
ClC1=C(Cl)[C@]2(Cl)[C@@H]3[C@@H](Cl)[C@H]4O[C@H]4[C@@H]3C1(Cl)C2(Cl)Cl,inactive,–
O=NN(c1ccccc1)c1ccccc1,inactive,–
CC1=C2C[C@H]3[C@@H](CC=C4C[C@@H](O)CC[C@@]43C)[C@@H]2CC[C@]12O[C@@H]1C[C@H](C)CN[C@H]1[C@H]2C,inactive,–
CCCCCCOC(=O)c1ccccc1C(=O)OCCCCCC,–,43.5 µM (active)

# Experiment: ACEA_AR_antagonist_AUC_viability: ACEA Biosciences xCELLigence Real-Time Cell Analysis on Androgen Receptor Antagonism for Viability (AID 2283776);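 further: 22Rv1 human prostate cancer cells growing on impedance electrode plates; area under impedance growth curve at 80 h after dosing as viability; hits lower the growth signal relative to DMSO meaning cytotoxicity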
# Method in brief: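 Viability endpoint from label-free cell-index monitoring: 22Rv1 cultures treated with an eight-point 1:4 dilution series starting at 100 uM final, AUC at 80 h fitted against DMSO.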
SMILES,outcome,AC50
Clc1ccc(C(Cl)(Cl)Cl)cc1,inactive,–
O=C(O)C(F)(F)C(F)(F)C(F)(F)C(F)(F)C(F)(F)C(F)(F)C(F)(F)C(F)(F)F,–,72 µM (active)
O=C(O)C(F)(F)C(F)(F)C(F)(F)C(F)(F)C(F)(F)F,inactive,–
NS(=O)(=O)C(F)(F)C(F)(F)C(F)(F)C(F)(F)C(F)(F)C(F)(F)C(F)(F)C(F)(F)F,–,59.4 µM (active)
CCOC(=O)C(O)(c1ccc(Cl)cc1)c1ccc(Cl)cc1,–,19.6 µM (active)
Oc1ccc(Cl)cc1Cl,inactive,–
c1ccc(-c2ccccc2)cc1,inactive,–
O=S(=O)(O)C(F)(F)C(F)(F)C(F)(F)C(F)(F)C(F)(F)C(F)(F)F,inactive,–
CCCCCCCCOC(=O)c1ccccc1C(=O)OCCCCCCCC,inactive,–
Cc1cc2c3c(c1)C(c1ccccc1)=N[C@@H](NC(=O)c1ccncc1)C(=O)N3CC2,–,50 µM (active)
Cc1cc(O)ccc1Cl,inactive,–
ClC1=C(Cl)[C@]2(Cl)[C@@H]3[C@H]4C[C@H]([C@@H]5O[C@H]45)[C@@H]3[C@@]1(Cl)C2(Cl)Cl,–,22.5 µM (active)
Cc1cc(-c2ccc(N)c(C)c2)ccc1N,–,7.2 µM (active) and 2.03 µM (active)
CCOCCOC(C)=O,inactive,–
O=C(NC(=O)c1cc(F)c(F)cc1Cl)Nc1cc(F)ccc1N1CCC(C(=O)O)CC1,inactive,–
Oc1c(Cl)c(Cl)c(Cl)c(Cl)c1Cl,–,29.5 µM (active)

SMILES,outcome,AC50
CCOP(=S)(OCC)SCSC(C)(C)C,–,59.6 µM (active)
Cc1ccc(O)c(C)c1,inactive,–
Cc1ccccc1O,inactive,–
ClC1=C(Cl)[C@]2(Cl)[C@@H]3[C@@H]4C[C@@H]([C@H]5O[C@@H]45)[C@@H]3[C@@]1(Cl)C2(Cl)Cl,–,50 µM (active)
Clc1ccc(Cl)cc1,inactive,–
C1CC2OC2CC1C1CO1 (configuration not stated),inactive,–
CCSC(=O)N(CC)C1CCCCC1,inactive,–
Nc1ccc(-c2ccc(N)cc2)cc1,inactive,–
Nn1cnnc1,inactive,–
O=S(=O)(O)C(F)(F)C(F)(F)C(F)(F)C(F)(F)F,inactive,–
COS(=O)(=O)OC,inactive,–
ClC1=C(Cl)[C@]2(Cl)[C@@H]3[C@@H](Cl)[C@H]4O[C@H]4[C@@H]3C1(Cl)C2(Cl)Cl,–,68.9 µM (active)
O=NN(c1ccccc1)c1ccccc1,inactive,–
CC1=C2C[C@H]3[C@@H](CC=C4C[C@@H](O)CC[C@@]43C)[C@@H]2CC[C@]12O[C@@H]1C[C@H](C)CN[C@H]1[C@H]2C,inactive,–
CCCCCCOC(=O)c1ccccc1C(=O)OCCCCCC,–,50 µM (active)
